Compound activity deposited in PubChem BioAssay by National Center for Advancing Translational Sciences (NCATS).
The entries come from a sample that favours hits as a whole.
Shiga toxin inh: inhibitors of Shiga toxin in Vero cells. Vero cells, Shiga toxin protein synthesis inhibition reporter. inhibition, % at 38.7 µM. 290,000 compounds, 9.2% hits; in the data active = inhibition mostly above about 28%, no sharp cut-off; inactive = mostly below about 43%
AmpC no deterg: AmpC beta-lactamase inhibition without detergent | AmpC nitrocefin hydrolysis, absorbance 480 nm, 0.0001% Triton | 330,000 compounds, 0.52% hits | Potency, µM (highest dose often 57.1 µM), usual class: inhibitors; note: nearly all actives have a fitted effect of over 20% in size
Target sequence (P00811 whole entry, looked up): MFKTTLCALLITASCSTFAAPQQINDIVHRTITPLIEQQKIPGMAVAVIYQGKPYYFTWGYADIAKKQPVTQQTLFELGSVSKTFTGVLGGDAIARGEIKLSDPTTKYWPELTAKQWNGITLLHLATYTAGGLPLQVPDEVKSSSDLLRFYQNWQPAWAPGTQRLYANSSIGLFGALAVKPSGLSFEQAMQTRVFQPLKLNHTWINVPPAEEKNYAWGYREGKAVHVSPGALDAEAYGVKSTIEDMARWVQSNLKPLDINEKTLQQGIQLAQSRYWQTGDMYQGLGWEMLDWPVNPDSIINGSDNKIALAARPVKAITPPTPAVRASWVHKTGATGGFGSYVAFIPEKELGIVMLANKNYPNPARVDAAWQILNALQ
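AmpC (5.3 nM in the dispensed reagent) in 20 mM phosphate pH 7.0 with 0.01% (detergent screen) or 0.0001% Triton X-100 was preincubated with compounds for 15 min at room temperature. Nitrocefin was then added from an 800 uM solution, and hydrolysis was followed at 480 nm.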
SARS PLP yeast: blocks SARS-CoV papain-like protease in a yeast assay | Potency, µM (titrated, usually from 32.9 µM), hits mostly activators | AID 485353 | 330,000 compounds, 0.19% hits | S. cerevisiae expressing SARS-CoV PLpro, growth rescue; calls by dose curve; note: nearly all actives have a fitted effect of over 55% in size
AmpC detergent: inhibitors of E. coli AmpC beta-lactamase with detergent. AmpC hydrolysis of nitrocefin, absorbance 480 nm, 0.01% Triton. Potency, µM (top dose mostly 114 µM), usual class: inhibitors. 370,000 compounds, 0.041% hits; note: nearly all actives have a fitted effect of over 25% in size
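20 mM phosphate pH 7.0 + 0.01% (detergent screen) or 0.0001% Triton X-100; 5.3 nM AmpC reagent; cpd preinc 15 min RT; nitrocefin (800 uM stock) to start; A480 q20 s × 4 min; Activity was normalised to no-enzyme and no-compound control wells.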
AMA1-RON2 inh: inhibitors of Plasmodium falciparum AMA1-RON2 interaction | Potency, µM (highest dose often 58.2 µM), usual class: inhibitors | AlphaScreen AMA1-biotinylated RON2 peptide binding | 360,000 compounds, 0.2% hits; note: nearly all actives have a fitted effect of over 45% in size
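AMA1 (3D7) with his tag at 25 nM final met compounds first, then biotinylated RON2 peptide at 25 nM; detection used donor plus acceptor beads, 10 µg/mL apiece, read by AlphaScreen after 30 min at room temperature.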
Cycloheximide cs: counter-screen hit for Shiga toxin inhibitors, cycloheximide; cell reporter, cycloheximide protein synthesis inhibition counterscreen; 300,000 compounds, 12% hits; AID 2314; max response, %; in the data active = max response mostly above about 13%, no sharp cut-off; inactive = mostly below about 14%; note: read at 38.3 µM for the half of the compounds with a filed dose
A number is an active result; 0 = inactive; ? = inconclusive; - = no result given. Unless noted, calls come from the whole dose curve; as a rule, active = well fitted curve in the direction sought with a large enough effect; inconclusive = small, poorly fitted or top-dose-only effect, or another doubt; inactive = no such curve, though single readings can be large; an effect the other way counts as inactive or inconclusive.

SMILES | Shiga toxin inh | AmpC no deterg | SARS PLP yeast | AmpC detergent | AMA1-RON2 inh | Cycloheximide cs
O=C(COCc1cc(-c2ccco2)on1)NC1CCCCC1 | 0 | 0 | 0 | 0 | 0 | 0
O=C(O)c1nn(CCSc2ccccc2F)c(=O)c2ccccc12 | 0 | 0 | 0 | 0 | 0 | 22.6
O=C(Nc1ccc(N2CCN(c3ncccc3C(F)(F)F)CC2)nc1)c1cccs1 | 0 | 0 | 0 | 0 | 0 | 0
O=C(CSc1nnc(-c2ccc3c(c2)OCO3)o1)Nc1ncc(C(F)(F)F)cc1Cl | 0 | 0 | 0 | 0 | 0 | 0
Cc1ccc(CCNC(=O)C2CCN(c3nn4c(=O)cc(C)nc4s3)CC2)cc1 | 0 | 0 | 0 | 0 | 0 | 0
C=CCNc1nc(C(=O)OCC(=O)NCc2ccccc2OC)cs1 | - | 0 | - | ? | 0 | -
Cc1[nH]c2ccc(C(=O)NCCCN3CCCCCC3)cc2c1C | 0 | 0 | 0 | 0 | 0 | 0
Cc1cc(=O)oc2cc(OC(C)C(=O)NC3CCN(Cc4ccccc4)CC3)ccc12 (centres undefined) | 0 | 0 | 0 | 0 | 0 | 22.2
CC(C)(C)NC(=O)c1ccnc(C(C)(C)C)c1 | 0 | 0 | 0 | 0 | 0 | 0
CC(c1ccco1)N(C(=O)c1ccccc1F)c1ccccn1 (centres undefined) | 0 | 0 | 0 | 0 | 0 | 0
O=C(Nc1cccc([N+](=O)[O-])c1)c1ccc(-c2ccccc2)cc1 | 0 | 0 | 0 | ? | 0 | 0
O=c1c2c3c(sc2nc2n1CCCC2)CCCC3 | 42.1 | 0 | 0 | ? | 0 | 18.8
O=C(CNCc1ccccc1)Nc1ccccc1-c1ccccc1 | 0 | 0 | 0 | 0 | 0 | 0
CC(C)n1ncc(N2CCOCC2)c(Cl)c1=O | 0 | 0 | 0 | ? | 0 | 14
CCc1ccccc1NC(=O)CCC(=O)c1cccs1 | 0 | 0 | 0 | 0 | 0 | 0
Cc1cc(C)cc(OCCCOc2cccc3cccnc23)c1 | 0 | 0 | 0 | 0 | 0 | 0
N#C/C(=C\Nc1ccccc1O)c1nc2ccccc2o1 | 71 | 0 | 0 | 0 | 0 | 26
Oc1ccc(-c2csc(Nc3ccccn3)n2)cc1O | 100 | 1.6µM | 0 | 0 | 0 | 43
Cc1cccc2sc(NC(=O)CCNS(=O)(=O)c3cccc4nonc34)nc12 | 0 | 0 | 0 | 0 | 0 | 0
O=C(NCc1ccccc1)c1cc2ccccc2o1 | 0 | 0 | 0 | 0 | 0 | 22.5
O=Cc1ccc(N2CCCC2)c([N+](=O)[O-])c1 | 0 | 0 | 0 | 0 | 0 | 0
Cc1ccc(C(=O)N2CCN(c3ccc(NC(=O)c4ccc5c(c4)OCCO5)cc3)CC2)cc1 | 0 | 0 | 0 | 0 | 0 | 0
CCCCCCOc1ccc(/C(C)=N/NC2=NCCN2)cc1[N+](=O)[O-] | 0 | 0 | 0 | 0 | 0 | 0
N/C(CC(=O)Nc1ccc(F)cc1F)=N\OC(=O)c1cccs1 | 0 | 0 | 0 | 0 | 0 | 0
COc1ccc(OC)c(NC(=O)c2c(NCc3sccc3C)sc3c2CCCCC3)c1 | - | - | - | 0 | - | -
SMILES | Shiga toxin inh | AmpC no deterg | SARS PLP yeast | AmpC detergent | AMA1-RON2 inh | Cycloheximide cs
O=C(Nc1cccc(Cl)c1)OC1CN2CCC1CC2 (centres undefined) | 56 | 0 | 0 | 0 | 0 | 26
COc1cn(-c2ccccc2)nc1C(=O)Nc1ccc(C)cc1 | 56 | 0 | 0 | 0 | 0 | 36
Cc1ccc(NC(=O)COC(=O)c2ccnn2C)cc1 | 0 | 0 | 0 | ? | 0 | 31.6
CSc1ccccc1OCc1cc(C(=O)N(C)C(C)c2nc(C)cs2)no1 (centres undefined) | 0 | 0 | 0 | 0 | 0 | 18
C1=C(CCNc2ncnc3c2[nH]c2ccccc23)CCCC1 | 116 | 0 | 0 | ? | 0 | 26
O=[N+]([O-])c1ccc(O)c(-c2nn[nH]n2)c1 | 53.1 | 0 | 0 | 0 | 0 | 37.4
O=C(O)c1ccccc1C(=O)NNc1ccc(Cl)cc1 | 49.2 | 0 | 0 | 0 | 0 | 11.4
CC1CCN(S(=O)(=O)c2ccc(N3CCCCS3(=O)=O)cc2)CC1 | - | - | - | 0 | - | -
O=[N+]([O-])c1ccc(-c2cnc[nH]2)cc1 | 53 | 0 | 0 | 0 | 0 | 26
COc1cc(NC(=O)c2ccc3nsnc3c2)cc(OC)c1OC | 0 | 0 | 0 | 0 | 0 | 0
